PubChem BioAssay (EPA / NIEHS)
Activity calls are given as the source filed them. The calls were made as follows: active = hit-call score of the fitted dose curve at least 0.9, where 1 is the maximum; inactive = score below 0.9.

Tests used:
[1] = target: Bile acid receptor (Homo sapiens) (UniProt Q96RI1); assay: ATG_IR1_CIS: Attagene CIS-FACTORIAL HepG2 Assay for human Nuclear Receptor Subfamily 1 Group H Member 4 (NR1H4), IR1 submotif (AID 2282946); conditions: IR1 reporter transcription, actives raise or lower the signal
Outline: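 Readout: reporter transcript levels by RT-PCR with fluorescent capillary electrophoresis, from HepG2 cells transiently transfected with multiplexed cis-regulated reporters and dosed 24 h. Gain- or loss-of-signal fitted versus DMSO negative control.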

[2] = ATG_GRE_CIS: Attagene CIS-FACTORIAL HepG2 Assay for human Glucocorticoid Response Elements (GRE) (AID 2282947); conditions: HepG2 GRE cis-reporter, Attagene multiplex mRNA; actives raise or lower the signal
Outline: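 HepG2, transient cis-reporter transfection, 24 h. Reporter mRNA: RT-PCR then CE, fluorescence. Fit both directions vs DMSO.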

[3] = ATG_M_32_CIS: Attagene CIS-FACTORIAL HepG2 Assay for M32 Transcription Factor (Internal Marker) (AID 2282949); conditions: HepG2 Attagene cis-factorial M32 reporter, mRNA; actives raise or lower the signal;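 also: background control marker of the multiplexed CIS panel rather than a real target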
Outline: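 Using DMSO as baseline, bidirectional curve fits were applied to reporter mRNA signals. These came from transiently transfected HepG2 cells exposed for 24 h, with RNA analysed by RT-PCR, FAM primer extension, HpaI digestion and CE.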

[4] = ATG_M_06_CIS: Attagene CIS-FACTORIAL HepG2 Assay for M06 Transcription Factor (Internal Marker) (AID 2282950); conditions: HepG2 Attagene CIS-FACTORIAL M06 internal marker reporter; actives raise or lower the signal
Outline: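 Serves as a background control readout. Transfected HepG2 exposed to compounds for 24 h, then reporter transcripts quantified by fluorescent RT-PCR and capillary electrophoresis. Both directions fitted against DMSO baseline.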

[5] = target: Hypoxia-inducible factor 1-alpha (Homo sapiens) (UniProt Q16665); assay: ATG_HIF1a_CIS: Attagene CIS-FACTORIAL HepG2 Assay for human Hypoxia Inducible Factor 1 (HIF1A) (AID 2282951); conditions: HepG2 Attagene cis-factorial HIF1a reporter transcription; actives raise or lower the signal
Outline: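 HepG2 cells transiently transfected with multiplexed cis-promoter reporter units; reporter mRNA read 24 h after dosing by RT-PCR, 6-FAM primer-extension labelling, HpaI digestion and capillary electrophoresis. Bidirectional fit versus DMSO baseline.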

[6] = target: Hepatocyte nuclear factor 6 (Homo sapiens) (UniProt Q9UBC0); assay: ATG_HNF6_CIS: Attagene CIS-FACTORIAL HepG2 Assay for human Hepatocyte Nuclear Factor 6 (HNF6) (AID 2282952); conditions: HepG2 Attagene cis-factorial HNF6 reporter transcription; actives raise or lower the signal
Outline: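 Endogenous transcription factor activity in human HepG2 liver cells was captured through cis-regulated reporter constructs. After 24 h treatment, reporter mRNA was measured by RT-PCR with capillary electrophoresis, and activity was fitted in both directions relative to DMSO.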

[7] = target: Paired box protein Pax-6 (Homo sapiens) (UniProt P26367); assay: ATG_Pax6_CIS: Attagene CIS-FACTORIAL HepG2 Assay for human Paired Box 6 (PAX6) (AID 2282956); conditions: HepG2 CIS-FACTORIAL PAX6 reporter transcription, RNA readout; actives raise or lower the signal
Outline: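 Readout: reporter transcript fluorescence after RT-PCR and capillary electrophoresis. Cells: HepG2, transiently transfected with cis-regulated MRTUs. Exposure 24 h. Gain or loss of signal fitted bidirectionally relative to DMSO.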

[8] = ATG_PPRE_CIS: Attagene CIS-FACTORIAL HepG2 Assay for human Peroxisome Proliferator-activated Response Element (PPRE) (AID 2282958); conditions: HepG2 PPRE cis-element reporter, Attagene transcription factor profiling; actives raise or lower the signal
Outline: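 HepG2 cells transiently transfected with multiplexed cis-element reporter units measure endogenous transcription factor activity. After 24 h compound exposure, reporter mRNA is quantified by RT-PCR, 6-FAM labeling, HpaI digestion and capillary electrophoresis; bidirectional fits are made against DMSO baseline.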

[9] = ATG_RORE_CIS: Attagene CIS-FACTORIAL HepG2 Assay for human RAR-related Orphan Receptor Element (RORE) (AID 2282959); conditions: HepG2 Attagene cis-factorial RORE reporter, mRNA; actives raise or lower the signal
Outline: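 HepG2 cells transiently transfected with multiple cis-element reporter transcription units, exposed to chemical for 24 h. Reporter mRNA quantified by RT-PCR, 6-FAM primer-extension labeling, HpaI digestion and capillary electrophoresis; bidirectional fit versus DMSO baseline.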

[10] = ATG_Sox_CIS: Attagene CIS-FACTORIAL HepG2 Assay for human SRY-box transcription factor (SOX) (AID 2282960); conditions: HepG2 Attagene cis-factorial SOX reporter, mRNA; actives raise or lower the signal
Outline: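 HepG2 cells transiently transfected with cis-element-driven multiple reporter transcription units, dosed 24 h; reporter mRNA measured by RT-PCR, FAM labelling, HpaI digestion and capillary electrophoresis. Bidirectional fit versus DMSO baseline.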

[11] = target: Transcription factor Sp1 (Homo sapiens) (UniProt P08047); assay: ATG_Sp1_CIS: Attagene CIS-FACTORIAL HepG2 Assay for human Specificity Protein 1 (Sp1) (AID 2282961); conditions: HepG2 Sp1 cis-reporter transcription, actives raise or lower the signal
Outline: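 HepG2 cells transiently transfected with multiple reporter transcription units driven by cis-regulatory elements; Sp1-responsive reporter mRNA measured 24 h after dosing by RT-PCR and capillary electrophoresis fluorescence, fitted bidirectionally against DMSO baseline.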

[12] = ATG_SREBP_CIS: Attagene CIS-FACTORIAL HepG2 Assay for human Sterol Regulatory Element Binding (SREBP) (AID 2282962); conditions: HepG2 Attagene cis-factorial SREBP reporter, mRNA; actives raise or lower the signal
Outline: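 Readout: fluorescent reporter-transcript peaks resolved by capillary electrophoresis after RT-PCR. Cells were human HepG2 carrying transfected cis-promoter reporter constructs, dosed for 24 h. Gain or loss of signal was fitted against DMSO controls.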

[13] = ATG_TA_CIS: Attagene CIS-FACTORIAL HepG2 Assay for human TA Basal Promoter (AID 2282964); conditions: HepG2 Attagene CIS-factorial TA basal promoter reporter; actives raise or lower the signal
Outline: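 Background-control readout: TA basal promoter reporter mRNA, fitted in both directions relative to DMSO. Measured by RT-PCR and capillary electrophoresis 24 hours after treating HepG2 human liver cells transiently carrying multiplexed cis-regulated reporter constructs.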

[14] = ATG_ISRE_CIS: Attagene CIS-FACTORIAL HepG2 Assay for human Interferon Regulatory Factor 1 (IRF1) binding to an Interferon-Stimulated Response Element (ISRE) (AID 2282948); conditions: HepG2 ISRE cis-reporter (Attagene), mRNA transcription readout; actives raise or lower the signal
Outline: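 Read-out: fluorescent RT-PCR products resolved by capillary electrophoresis, reporting endogenous transcription factor activity via ISRE-driven reporter mRNA in transfected HepG2 cells dosed for 24 h; gain or loss fitted relative to DMSO.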

[15] = ATG_MRE_CIS: Attagene CIS-FACTORIAL HepG2 Assay for human Metal Responsive Element (MRE) (AID 2282954); conditions: HepG2 MRE cis-reporter transcription, Attagene multiplex; actives raise or lower the signal
Outline: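 Readout: capillary electrophoresis of 6-FAM-labelled, HpaI-digested RT-PCR reporter products. System: HepG2 cells carrying transient multiplexed cis reporters, dosed 24 h. Analysis: bidirectional fit, DMSO baseline.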

[16] = ATG_PBREM_CIS: Attagene CIS-FACTORIAL HepG2 Assay for human Phenobarbital-responsive Enhancer Module (PBREM) (AID 2282955); conditions: HepG2 PBREM cis-reporter, Attagene multiplexed transcription; actives raise or lower the signal
Outline: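 HepG2 cells transiently transfected with multiple cis-regulated reporter transcription units; endogenous factor activity at the PBREM element measured as reporter mRNA 24 h after dosing, via RT-PCR and capillary electrophoresis of fluorescent fragments; bidirectional fitting versus DMSO.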

[17] = ATG_PXRE_CIS: Attagene CIS-FACTORIAL HepG2 Assay for human Pregnane X Receptor Element (PXRE) (AID 2282957); conditions: HepG2 Attagene CIS-FACTORIAL PXRE reporter, mRNA; actives raise or lower the signal
Outline: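 Endogenous transcription factor activity in HepG2 was gauged through induction of reporter mRNA driven by a cis-regulating promoter element, sampled 24 h post-treatment. Activity was fitted in both directions against DMSO negative control.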

[18] = ATG_TCF_b_cat_CIS: Attagene CIS-FACTORIAL HepG2 Assay for human T-Cell-Factor with beta-catenin (TCF/b-cat) (AID 2282965); conditions: HepG2 TCF/beta-catenin cis-reporter transcription, actives raise or lower the signal
Outline: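 Using capillary electrophoresis as the read-out, labelled reporter cDNA fragments from transiently transfected HepG2 were sized and quantified. Exposure lasted 24 hours; activity in either direction was referenced to DMSO.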

[19] = target: Heat shock factor protein 1 (Homo sapiens) (UniProt Q00613); assay: ATG_HSE_CIS: Attagene CIS-FACTORIAL HepG2 Assay for human Heat Shock Transcription Factor 1 (HSE) (AID 2282953); conditions: HepG2 HSE cis-reporter, Attagene RNA transcription; actives raise or lower the signal
Outline: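 Endogenous transcription factor activity in transiently transfected HepG2, read as reporter mRNA by RT-PCR with fluorescent capillary electrophoresis after 24 h. Gain or loss of signal fitted versus DMSO baseline.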

[20] = target: Signal transducer and activator of transcription 3 (Homo sapiens) (UniProt P40763); assay: ATG_STAT3_CIS: Attagene CIS-FACTORIAL HepG2 Assay for human Signal Transducer and Activator of Transcription 3 (STAT3) (AID 2282963); conditions: HepG2, Attagene cis-factorial STAT3 reporter transcription; actives raise or lower the signal
Outline: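 Uses human liver HepG2 transiently carrying cis-regulated reporter transcription units. Following 24 h dosing, reporter mRNA induction was detected by RT-PCR and capillary electrophoresis, analysed bidirectionally versus DMSO.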

Measured: AC50

Sequence of Paired box protein Pax-6 (Homo sapiens) (P26367 whole entry, looked up): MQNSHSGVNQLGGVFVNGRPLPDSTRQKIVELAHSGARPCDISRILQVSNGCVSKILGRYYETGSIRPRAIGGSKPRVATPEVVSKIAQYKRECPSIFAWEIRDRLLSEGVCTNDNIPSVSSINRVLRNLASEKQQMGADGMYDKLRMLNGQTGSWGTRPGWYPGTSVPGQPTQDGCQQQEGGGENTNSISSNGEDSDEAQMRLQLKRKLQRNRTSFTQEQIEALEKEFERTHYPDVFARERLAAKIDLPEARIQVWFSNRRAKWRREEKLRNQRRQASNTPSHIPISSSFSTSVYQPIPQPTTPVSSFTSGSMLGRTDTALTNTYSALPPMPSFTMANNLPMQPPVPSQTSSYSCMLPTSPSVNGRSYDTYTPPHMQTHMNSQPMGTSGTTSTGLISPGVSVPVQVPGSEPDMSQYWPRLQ
Sequence of Bile acid receptor (Homo sapiens) (Q96RI1 whole entry, looked up): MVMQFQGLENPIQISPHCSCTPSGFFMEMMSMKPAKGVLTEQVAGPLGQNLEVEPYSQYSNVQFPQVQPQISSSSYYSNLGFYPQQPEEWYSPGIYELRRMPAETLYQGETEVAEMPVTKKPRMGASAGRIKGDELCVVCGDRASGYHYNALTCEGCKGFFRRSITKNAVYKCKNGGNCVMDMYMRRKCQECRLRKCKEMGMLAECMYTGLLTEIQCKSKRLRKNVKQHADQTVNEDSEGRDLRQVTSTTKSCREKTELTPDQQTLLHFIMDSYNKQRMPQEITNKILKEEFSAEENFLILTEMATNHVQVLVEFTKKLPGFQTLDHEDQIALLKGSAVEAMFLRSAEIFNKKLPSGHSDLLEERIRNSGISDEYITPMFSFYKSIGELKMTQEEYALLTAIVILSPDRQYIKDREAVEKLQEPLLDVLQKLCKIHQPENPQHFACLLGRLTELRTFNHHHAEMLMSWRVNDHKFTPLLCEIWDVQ
Sequence of Transcription factor Sp1 (Homo sapiens) (P08047 whole entry, looked up): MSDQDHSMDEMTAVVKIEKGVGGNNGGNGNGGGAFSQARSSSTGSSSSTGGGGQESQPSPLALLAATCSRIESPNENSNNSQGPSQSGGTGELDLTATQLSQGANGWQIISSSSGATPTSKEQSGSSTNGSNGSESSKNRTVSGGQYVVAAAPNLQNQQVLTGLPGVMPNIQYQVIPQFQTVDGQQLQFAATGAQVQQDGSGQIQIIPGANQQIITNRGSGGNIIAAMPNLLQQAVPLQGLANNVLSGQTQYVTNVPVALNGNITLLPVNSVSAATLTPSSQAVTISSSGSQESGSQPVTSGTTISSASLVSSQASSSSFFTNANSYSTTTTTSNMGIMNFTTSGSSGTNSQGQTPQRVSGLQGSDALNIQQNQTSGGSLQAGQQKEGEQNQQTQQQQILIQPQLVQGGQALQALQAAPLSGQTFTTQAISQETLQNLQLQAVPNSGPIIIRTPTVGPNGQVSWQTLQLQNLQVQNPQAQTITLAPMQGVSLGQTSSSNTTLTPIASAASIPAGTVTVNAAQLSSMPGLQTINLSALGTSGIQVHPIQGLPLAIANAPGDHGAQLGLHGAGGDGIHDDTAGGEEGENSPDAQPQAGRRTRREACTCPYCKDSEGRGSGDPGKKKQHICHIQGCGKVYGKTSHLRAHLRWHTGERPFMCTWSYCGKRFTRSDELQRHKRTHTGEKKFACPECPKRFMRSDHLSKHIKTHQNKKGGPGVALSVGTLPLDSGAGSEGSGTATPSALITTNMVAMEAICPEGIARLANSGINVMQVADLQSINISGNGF
Sequence of Signal transducer and activator of transcription 3 (Homo sapiens) (P40763 whole entry, looked up): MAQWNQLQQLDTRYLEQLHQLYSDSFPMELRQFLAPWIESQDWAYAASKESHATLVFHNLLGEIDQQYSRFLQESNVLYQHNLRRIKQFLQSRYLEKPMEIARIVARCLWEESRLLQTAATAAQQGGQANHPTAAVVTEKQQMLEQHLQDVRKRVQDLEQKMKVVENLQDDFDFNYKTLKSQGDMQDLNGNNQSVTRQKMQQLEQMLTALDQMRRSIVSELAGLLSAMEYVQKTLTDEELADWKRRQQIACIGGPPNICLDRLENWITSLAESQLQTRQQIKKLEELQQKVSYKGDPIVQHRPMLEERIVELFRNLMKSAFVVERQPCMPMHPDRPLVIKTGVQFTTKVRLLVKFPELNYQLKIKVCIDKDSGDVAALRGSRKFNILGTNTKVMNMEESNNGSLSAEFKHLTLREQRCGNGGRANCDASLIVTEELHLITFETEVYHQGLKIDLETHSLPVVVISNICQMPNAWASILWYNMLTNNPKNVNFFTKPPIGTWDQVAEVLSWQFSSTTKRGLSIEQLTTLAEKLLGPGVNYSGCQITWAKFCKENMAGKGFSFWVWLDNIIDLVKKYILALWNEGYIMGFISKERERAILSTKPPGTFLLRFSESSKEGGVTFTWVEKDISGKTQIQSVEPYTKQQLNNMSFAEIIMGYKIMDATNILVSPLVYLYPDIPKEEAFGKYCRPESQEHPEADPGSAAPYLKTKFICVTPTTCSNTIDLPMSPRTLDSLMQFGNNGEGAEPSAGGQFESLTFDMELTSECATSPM
Sequence of Hypoxia-inducible factor 1-alpha (Homo sapiens) (Q16665 whole entry, looked up): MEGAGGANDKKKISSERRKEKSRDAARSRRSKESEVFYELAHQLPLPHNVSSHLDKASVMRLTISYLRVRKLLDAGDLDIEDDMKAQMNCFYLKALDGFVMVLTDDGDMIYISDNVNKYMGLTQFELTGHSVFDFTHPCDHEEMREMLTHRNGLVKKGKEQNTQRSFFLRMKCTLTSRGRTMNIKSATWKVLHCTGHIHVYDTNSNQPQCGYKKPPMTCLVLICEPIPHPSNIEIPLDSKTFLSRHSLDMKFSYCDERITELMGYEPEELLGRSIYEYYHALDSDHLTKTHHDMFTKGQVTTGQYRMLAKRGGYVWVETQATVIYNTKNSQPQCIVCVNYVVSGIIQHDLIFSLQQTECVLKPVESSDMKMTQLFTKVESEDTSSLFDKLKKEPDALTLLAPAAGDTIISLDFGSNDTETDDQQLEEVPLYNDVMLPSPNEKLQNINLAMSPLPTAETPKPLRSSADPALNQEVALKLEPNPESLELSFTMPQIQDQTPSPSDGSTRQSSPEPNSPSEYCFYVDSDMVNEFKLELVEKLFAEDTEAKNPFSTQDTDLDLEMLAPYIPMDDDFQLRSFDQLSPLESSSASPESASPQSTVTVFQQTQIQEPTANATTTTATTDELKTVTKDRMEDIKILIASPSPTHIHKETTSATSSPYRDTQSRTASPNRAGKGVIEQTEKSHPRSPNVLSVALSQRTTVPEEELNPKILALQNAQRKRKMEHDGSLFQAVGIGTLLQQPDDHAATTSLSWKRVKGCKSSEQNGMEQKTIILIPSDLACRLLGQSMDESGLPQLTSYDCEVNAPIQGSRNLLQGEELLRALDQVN
Sequence of Hepatocyte nuclear factor 6 (Homo sapiens) (Q9UBC0 whole entry, looked up): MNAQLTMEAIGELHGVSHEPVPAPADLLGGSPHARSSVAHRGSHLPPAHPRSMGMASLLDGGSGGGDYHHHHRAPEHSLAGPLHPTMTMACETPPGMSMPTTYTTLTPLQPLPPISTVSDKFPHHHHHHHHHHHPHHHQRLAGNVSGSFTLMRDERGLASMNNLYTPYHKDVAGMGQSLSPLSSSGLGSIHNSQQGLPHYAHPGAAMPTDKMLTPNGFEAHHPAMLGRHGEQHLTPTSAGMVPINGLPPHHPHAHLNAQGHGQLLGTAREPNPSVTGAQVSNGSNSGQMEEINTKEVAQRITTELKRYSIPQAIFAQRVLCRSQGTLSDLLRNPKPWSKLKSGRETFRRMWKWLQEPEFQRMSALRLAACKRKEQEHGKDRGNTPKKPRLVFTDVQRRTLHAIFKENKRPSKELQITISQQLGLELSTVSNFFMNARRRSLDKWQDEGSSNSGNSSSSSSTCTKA
Sequence of Heat shock factor protein 1 (Homo sapiens) (Q00613 whole entry, looked up): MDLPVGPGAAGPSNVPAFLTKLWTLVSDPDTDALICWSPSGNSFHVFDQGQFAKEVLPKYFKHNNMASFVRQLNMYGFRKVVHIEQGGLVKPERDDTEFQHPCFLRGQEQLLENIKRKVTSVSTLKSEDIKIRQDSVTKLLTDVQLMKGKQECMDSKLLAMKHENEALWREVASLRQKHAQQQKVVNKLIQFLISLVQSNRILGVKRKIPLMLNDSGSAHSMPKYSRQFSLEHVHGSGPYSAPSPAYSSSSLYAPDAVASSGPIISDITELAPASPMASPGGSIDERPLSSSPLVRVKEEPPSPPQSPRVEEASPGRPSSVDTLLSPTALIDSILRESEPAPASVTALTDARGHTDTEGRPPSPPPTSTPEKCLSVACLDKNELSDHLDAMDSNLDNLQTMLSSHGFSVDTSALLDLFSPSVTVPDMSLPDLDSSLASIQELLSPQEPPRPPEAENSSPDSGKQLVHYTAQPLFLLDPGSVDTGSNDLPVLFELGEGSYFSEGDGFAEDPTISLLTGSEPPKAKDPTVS

CC=Cc1ccc(OC)c(OC)c1
not listed: [14] | [15] | [16] | [17] | [18] | [19] | [20]
inactive: all other assays above

COS(=O)(=O)O
not listed: [2] | [5] | [8] | [19] | [20]
inactive: all other assays above

O=C(O)CCCCCCCCC(=O)O
not listed: [2]
inactive: all other assays above

C[Si](C)(C)O[Si](C)(C)C
not listed: [2] | [16]
inactive: all other assays above

O=C(CS)OCCOC(=O)CS
active: [14] 57.8 µM | [17] 37.8 µM | [8] 19.7 µM
not listed: [2] | [12]
inactive: all other assays above

CC(C)CCOC(=O)c1ccccc1
not listed: [2] | [5] | [16]
inactive: all other assays above

CC(=O)C(C)O (stereo not drawn)
not listed: [2] | [8] | [20]
inactive: all other assays above

c1ccc2[nH]cnc2c1
not listed: [2] | [5] | [9] | [19] | [20]
inactive: all other assays above

CCCCCCC(=O)c1ccccc1
active: [17] 43.2 µM
not listed: [2] | [6]
inactive: all other assays above

CCCCCCCCCC(=O)OC
not listed: [2] | [16]
inactive: all other assays above

C[N+](C)(C)CCCCCC[N+](C)(C)C
not listed: [2] | [5] | [6] | [9] | [16]
inactive: all other assays above

C=C(C)C(=O)OCCOCCOCCOCCOC(=O)C(=C)C
not listed: [2] | [8] | [14] | [17]
inactive: all other assays above

OCCc1ccccc1
not listed: [2] | [16] | [19]
inactive: all other assays above

COc1ccc(CCC(C)=O)cc1
not listed: [2] | [6] | [16]
inactive: all other assays above

CCOC(=O)C(C#N)=C(c1ccccc1)c1ccccc1
active: [1] 100 µM | [5] 19.8 µM | [15] 86.9 µM | [16] 2.07 µM | [7] 35.1 µM | [17] 1.39 µM | [8] 154 µM | [9] 17.4 µM | [12] 33.3 µM | [13] 23.5 µM | [18] 26 µM
inactive: [14] | [3] | [4] | [6] | [10] | [11]

c1ccc(CCc2ccccc2)cc1
active: [17] 26.1 µM | [11] 169 µM
not listed: [2] | [6]
inactive: all other assays above
